Reference: article PMC12820563, “FoxP3 forms a head-to-head dimer in vivo and stabilizes its multimerization on adjacent microsatellites”
The full ranking holds about 16,000 sequences; the median of “rpm ratio (pull-down/input)” is about 0.94, and the highest 2% start at about 1.7. Only a selection was taken, and the highest values are over-represented in it overall.

Each sequence was assayed against T1, MBP-FoxP1dN (Mus musculus, UniProt P58462 326-579) (assay: PD-seq (MBP pull-down with sequencing); 20 mM Tris-HCl pH 7.5, 100 mM NaCl, 1.5 mM MgCl2, 0.4 uM protein, 0.1 uM dsDNA library, 30 min, room temperature, amylose pull-down; high values mean tight binding). Conditions: protein: recombinant; tags: His6-MBP; chain copies: 2; dsDNA, one strand shown.
T1 sequence: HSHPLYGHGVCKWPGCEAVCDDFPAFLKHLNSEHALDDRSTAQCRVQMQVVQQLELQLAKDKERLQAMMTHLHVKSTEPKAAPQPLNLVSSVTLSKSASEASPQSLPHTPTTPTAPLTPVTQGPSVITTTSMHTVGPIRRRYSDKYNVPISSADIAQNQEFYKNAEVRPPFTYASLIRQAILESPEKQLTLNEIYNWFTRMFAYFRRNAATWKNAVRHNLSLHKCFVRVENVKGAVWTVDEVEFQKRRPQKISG
Outline: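 E. coli-expressed mouse FoxP3 or FoxP1 fragment, N-terminus removed and tagged with His6-MBP, was used at 0.4 µM against 0.1 µM of a Klenow-filled degenerate double-stranded DNA library. After 30 min at room temperature in Tris pH 7.5 buffer with NaCl and MgCl2, complexes were pulled down on amylose resin and washed three times. Binding is pull-down over input reads-per-million enrichment from pooled replicates of the proteinase K-released, PCR-barcoded, Illumina-sequenced DNA.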

| Sequence | binding signal |
| --- | --- |
| GATGATTGTTCTCCCAGCTGATGAATTACGGGGTTCGAGTAAACAAATTTTCCTAATCTTTCTGTTCAAGCGCCATCTAC | 0.931 RPM ratio (pull-down/input) |
| GATGATTGTTCTCCCAGCTGATGAATTCTGTACTTCGAGTAAACAAATTTTCCTAATCTTTCTGTTCAAGCGCCATCTAC | 0.932 RPM ratio (pull-down/input) |
| GATGATTGTTCTCCCAGCTGATGAATTCCCCGGATCGAGTAAACAAATTTTCCTAATCTTTCTGTTCAAGCGCCATCTAC | 0.788 RPM ratio (pull-down/input) |
| GATGATTGTTCTCCCAGCTGATGAATTTTTTGTGTCGAGTAAACAAATTTTCCTAATCTTTCTGTTCAAGCGCCATCTAC | 1.12 RPM ratio (pull-down/input) |
| GATGATTGTTCTCCCAGCTGATGAATTCTGTTTTTCGAGTAAACAAATTTTCCTAATCTTTCTGTTCAAGCGCCATCTAC | 1.99 RPM ratio (pull-down/input) |
| GATGATTGTTCTCCCAGCTGATGAATTGAATTGATCGAGTAAACAAATTTTCCTAATCTTTCTGTTCAAGCGCCATCTAC | 0.941 RPM ratio (pull-down/input) |
| GATGATTGTTCTCCCAGCTGATGAATTGACGTAATCGAGTAAACAAATTTTCCTAATCTTTCTGTTCAAGCGCCATCTAC | 1.75 RPM ratio (pull-down/input) |
| GATGATTGTTCTCCCAGCTGATGAATTATGAATATCGAGTAAACAAATTTTCCTAATCTTTCTGTTCAAGCGCCATCTAC | 1.07 RPM ratio (pull-down/input) |
| GATGATTGTTCTCCCAGCTGATGAATTGATGACCTCGAGTAAACAAATTTTCCTAATCTTTCTGTTCAAGCGCCATCTAC | 1.02 RPM ratio (pull-down/input) |
| GATGATTGTTCTCCCAGCTGATGAATTTTTGTAATCGAGTAAACAAATTTTCCTAATCTTTCTGTTCAAGCGCCATCTAC | 1.78 RPM ratio (pull-down/input) |
| GATGATTGTTCTCCCAGCTGATGAATTCATCTTATCGAGTAAACAAATTTTCCTAATCTTTCTGTTCAAGCGCCATCTAC | 0.961 RPM ratio (pull-down/input) |
| GATGATTGTTCTCCCAGCTGATGAATTTTCACAATCGAGTAAACAAATTTTCCTAATCTTTCTGTTCAAGCGCCATCTAC | 1.29 RPM ratio (pull-down/input) |
| GATGATTGTTCTCCCAGCTGATGAATTTCTACATTCGAGTAAACAAATTTTCCTAATCTTTCTGTTCAAGCGCCATCTAC | 0.939 RPM ratio (pull-down/input) |
| GATGATTGTTCTCCCAGCTGATGAATTTTGATTGTCGAGTAAACAAATTTTCCTAATCTTTCTGTTCAAGCGCCATCTAC | 1.67 RPM ratio (pull-down/input) |
| GATGATTGTTCTCCCAGCTGATGAATTTGATCCATCGAGTAAACAAATTTTCCTAATCTTTCTGTTCAAGCGCCATCTAC | 0.928 RPM ratio (pull-down/input) |
| GATGATTGTTCTCCCAGCTGATGAATTATTGTCGTCGAGTAAACAAATTTTCCTAATCTTTCTGTTCAAGCGCCATCTAC | 1.56 RPM ratio (pull-down/input) |
| GATGATTGTTCTCCCAGCTGATGAATTGCATTCTTCGAGTAAACAAATTTTCCTAATCTTTCTGTTCAAGCGCCATCTAC | 1.61 RPM ratio (pull-down/input) |
| GATGATTGTTCTCCCAGCTGATGAATTGTTTACTTCGAGTAAACAAATTTTCCTAATCTTTCTGTTCAAGCGCCATCTAC | 2.82 RPM ratio (pull-down/input) |
| GATGATTGTTCTCCCAGCTGATGAATTTCATAAATCGAGTAAACAAATTTTCCTAATCTTTCTGTTCAAGCGCCATCTAC | 1.05 RPM ratio (pull-down/input) |
| GATGATTGTTCTCCCAGCTGATGAATTTATATGATCGAGTAAACAAATTTTCCTAATCTTTCTGTTCAAGCGCCATCTAC | 1.14 RPM ratio (pull-down/input) |
| GATGATTGTTCTCCCAGCTGATGAATTATTATTTTCGAGTAAACAAATTTTCCTAATCTTTCTGTTCAAGCGCCATCTAC | 3.1 RPM ratio (pull-down/input) |

| Sequence | binding signal |
| --- | --- |
| GATGATTGTTCTCCCAGCTGATGAATTGTTTATTTCGAGTAAACAAATTTTCCTAATCTTTCTGTTCAAGCGCCATCTAC | 2.77 RPM ratio (pull-down/input) |
| GATGATTGTTCTCCCAGCTGATGAATTTTGATGGTCGAGTAAACAAATTTTCCTAATCTTTCTGTTCAAGCGCCATCTAC | 1.04 RPM ratio (pull-down/input) |
| GATGATTGTTCTCCCAGCTGATGAATTGCTTCGCTCGAGTAAACAAATTTTCCTAATCTTTCTGTTCAAGCGCCATCTAC | 0.992 RPM ratio (pull-down/input) |
| GATGATTGTTCTCCCAGCTGATGAATTCGTTTATTCGAGTAAACAAATTTTCCTAATCTTTCTGTTCAAGCGCCATCTAC | 1.25 RPM ratio (pull-down/input) |
| GATGATTGTTCTCCCAGCTGATGAATTCGGACTATCGAGTAAACAAATTTTCCTAATCTTTCTGTTCAAGCGCCATCTAC | 0.87 RPM ratio (pull-down/input) |
| GATGATTGTTCTCCCAGCTGATGAATTCTTATTTTCGAGTAAACAAATTTTCCTAATCTTTCTGTTCAAGCGCCATCTAC | 2.25 RPM ratio (pull-down/input) |
| GATGATTGTTCTCCCAGCTGATGAATTTAAAACATCGAGTAAACAAATTTTCCTAATCTTTCTGTTCAAGCGCCATCTAC | 1.37 RPM ratio (pull-down/input) |
| GATGATTGTTCTCCCAGCTGATGAATTTGGTTTATCGAGTAAACAAATTTTCCTAATCTTTCTGTTCAAGCGCCATCTAC | 1.32 RPM ratio (pull-down/input) |
| GATGATTGTTCTCCCAGCTGATGAATTTCTTGTTTCGAGTAAACAAATTTTCCTAATCTTTCTGTTCAAGCGCCATCTAC | 1.14 RPM ratio (pull-down/input) |
| GATGATTGTTCTCCCAGCTGATGAATTTTATACGTCGAGTAAACAAATTTTCCTAATCTTTCTGTTCAAGCGCCATCTAC | 0.957 RPM ratio (pull-down/input) |
| GATGATTGTTCTCCCAGCTGATGAATTTGACTATTCGAGTAAACAAATTTTCCTAATCTTTCTGTTCAAGCGCCATCTAC | 0.903 RPM ratio (pull-down/input) |
| GATGATTGTTCTCCCAGCTGATGAATTGTGTAAATCGAGTAAACAAATTTTCCTAATCTTTCTGTTCAAGCGCCATCTAC | 1.59 RPM ratio (pull-down/input) |
| GATGATTGTTCTCCCAGCTGATGAATTCTTTGTCTCGAGTAAACAAATTTTCCTAATCTTTCTGTTCAAGCGCCATCTAC | 0.931 RPM ratio (pull-down/input) |
| GATGATTGTTCTCCCAGCTGATGAATTGTGTATATCGAGTAAACAAATTTTCCTAATCTTTCTGTTCAAGCGCCATCTAC | 1.9 RPM ratio (pull-down/input) |
| GATGATTGTTCTCCCAGCTGATGAATTGTTGATATCGAGTAAACAAATTTTCCTAATCTTTCTGTTCAAGCGCCATCTAC | 2.16 RPM ratio (pull-down/input) |
| GATGATTGTTCTCCCAGCTGATGAATTGAATTTGTCGAGTAAACAAATTTTCCTAATCTTTCTGTTCAAGCGCCATCTAC | 0.98 RPM ratio (pull-down/input) |
| GATGATTGTTCTCCCAGCTGATGAATTAAACATATCGAGTAAACAAATTTTCCTAATCTTTCTGTTCAAGCGCCATCTAC | 1.4 RPM ratio (pull-down/input) |
| GATGATTGTTCTCCCAGCTGATGAATTCGCGCAGTCGAGTAAACAAATTTTCCTAATCTTTCTGTTCAAGCGCCATCTAC | 0.818 RPM ratio (pull-down/input) |
| GATGATTGTTCTCCCAGCTGATGAATTGCAACATTCGAGTAAACAAATTTTCCTAATCTTTCTGTTCAAGCGCCATCTAC | 1.75 RPM ratio (pull-down/input) |
| GATGATTGTTCTCCCAGCTGATGAATTCTCATGTTCGAGTAAACAAATTTTCCTAATCTTTCTGTTCAAGCGCCATCTAC | 0.861 RPM ratio (pull-down/input) |
